Assay results from PubChem BioAssay (NCATS).
Values joined by “and” are separate entries in the source; they are usually repeats but may differ in a detail not shown here. Equal entries are not always repeated. Records with an inconclusive call do not appear. Entries that show only a call come without a potency. Some structures have more than one record in an assay (separate samples or runs), and their calls can disagree. Active and inactive are the calls of the source. Unless noted, the call rests on the fitted dose curve; in most records, active means well fitted inhibition curve with a large enough effect; inconclusive means small, poorly fitted or top-dose-only effect; inactive means no such curve, though single readings can be large or run the other way.

biological target: Atrial natriuretic peptide receptor 1 (Homo sapiens) (UniProt P16066); assay: Natriuretic polypeptide receptor (hNpr1) antagonism - Pilot screen (AID 1347049; calls by dose curve;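 further: HEK293 cells with hNpr1 and GloSensor cGMP luciferase stimulated by 0.1 nM hNppA; agonist-evoked cGMP luminescence read 20 min after hNppA addition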); conditions: hNpr1 cells, antagonist mode cGMP read-out; series mostly up to 57.5 µM
Summary of the method: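 Cells expressing receptor plus cGMP biosensor are seeded and incubated overnight at 37C, then loaded with GloSensor reagent (2% final) at room temperature for 2 h. Library compounds go on for 30 min. A pre-read precedes agonist (hNppA, 0.1 nM final) and a 20-min readout.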

Sequence of Atrial natriuretic peptide receptor 1 (Homo sapiens) (P16066 whole entry, looked up): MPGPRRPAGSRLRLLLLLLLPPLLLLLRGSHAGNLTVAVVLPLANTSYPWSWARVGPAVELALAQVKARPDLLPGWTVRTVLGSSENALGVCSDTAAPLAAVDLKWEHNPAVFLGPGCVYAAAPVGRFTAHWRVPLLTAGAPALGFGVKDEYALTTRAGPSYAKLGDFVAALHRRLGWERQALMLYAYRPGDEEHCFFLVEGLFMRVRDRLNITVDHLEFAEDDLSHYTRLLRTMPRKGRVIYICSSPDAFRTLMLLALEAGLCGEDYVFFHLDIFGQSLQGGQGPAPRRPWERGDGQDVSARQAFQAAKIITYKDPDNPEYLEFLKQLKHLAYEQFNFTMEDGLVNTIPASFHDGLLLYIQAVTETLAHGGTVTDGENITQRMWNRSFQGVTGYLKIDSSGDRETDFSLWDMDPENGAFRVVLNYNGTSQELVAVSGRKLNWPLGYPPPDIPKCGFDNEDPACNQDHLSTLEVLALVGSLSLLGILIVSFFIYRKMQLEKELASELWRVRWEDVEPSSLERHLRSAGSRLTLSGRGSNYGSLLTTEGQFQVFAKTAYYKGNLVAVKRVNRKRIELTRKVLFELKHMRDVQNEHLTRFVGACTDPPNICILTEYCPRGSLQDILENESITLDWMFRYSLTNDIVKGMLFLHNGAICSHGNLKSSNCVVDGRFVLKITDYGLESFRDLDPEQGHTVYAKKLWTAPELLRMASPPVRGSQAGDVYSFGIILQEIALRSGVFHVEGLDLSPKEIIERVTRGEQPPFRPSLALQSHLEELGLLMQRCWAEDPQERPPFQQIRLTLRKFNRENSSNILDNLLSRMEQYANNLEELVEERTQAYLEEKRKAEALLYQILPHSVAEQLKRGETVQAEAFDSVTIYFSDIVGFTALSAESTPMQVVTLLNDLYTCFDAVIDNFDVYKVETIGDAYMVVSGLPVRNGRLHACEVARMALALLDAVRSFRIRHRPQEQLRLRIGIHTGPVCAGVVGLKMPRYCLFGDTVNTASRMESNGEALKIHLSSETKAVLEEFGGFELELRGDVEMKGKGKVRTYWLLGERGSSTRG

Compound	Potency
COc1cc2nc(N3CCN(C(=O)C4COc5ccccc5O4)CC3)nc(N)c2cc1OC (centres undefined)	inactive
NCCc1cnc[nH]1	inactive
CC(C)(Oc1ccc(C2CC2(Cl)Cl)cc1)C(=O)O (centres undefined)	inactive
CCC1(C)CC(=O)NC1=O (centres undefined)	inactive
NC(=O)OCC(COC(N)=O)c1ccccc1	inactive
O=C1N(c2ccccc2)c2ccccc2C1(Cc1ccncc1)Cc1ccncc1	inactive
NC(=O)NO	inactive
CN1CCN(C2=Nc3cc(Cl)ccc3Nc3ccccc32)CC1	inactive
CCN1CCCC1CNC(=O)c1cc(S(=O)(=O)CC)c(N)cc1OC (centres undefined)	inactive
CN1CCC(=C2c3ccccc3CC(=O)c3sccc32)CC1	inactive
COc1ccc2c(c1)c(CC(=O)O)c(C)n2C(=O)c1ccc(Cl)cc1	inactive
CN(C)c1nc(N(C)C)nc(N(C)C)n1	inactive
CC(C(=O)O)c1cccc(C(=O)c2ccccc2)c1 (centres undefined)	inactive
CN1CCN2c3ccccc3Cc3ccccc3C2C1 (centres undefined)	inactive
CN1CCC(=C2c3ccccc3C=Cc3ccccc32)CC1	inactive
Fc1ccc([C@@H]2CCNC[C@H]2COc2ccc3c(c2)OCO3)cc1	inactive
CCOC(=O)C(C)(C)Oc1ccc(Cl)cc1	inactive
O=c1[nH]cc(F)c(=O)[nH]1	inactive
CCc1cccc2c3c([nH]c12)C(CC)(CC(=O)O)OCC3 (centres undefined)	inactive
Cn1cnc2c1c(=O)[nH]c(=O)n2C	inactive
Nc1nc2c(ncn2COC(CO)CO)c(=O)[nH]1	inactive
O=C(c1ccc(OCCN2CCCCC2)cc1)c1c(-c2ccc(O)cc2)sc2cc(O)ccc12	inactive
Nc1ccn([C@H]2CC[C@@H](CO)O2)c(=O)n1	inactive
CCOC(=O)c1ncn2c1CN(C)C(=O)c1cc(F)ccc1-2	inactive
CC(C)NCC(O)COc1ccc(CCOCC2CC2)cc1 (centres undefined)	inactive
O=C(c1ccc(F)cc1)C1CCN(CCn2c(=O)[nH]c3ccccc3c2=O)CC1	inactive
O=c1c(-c2ccc(O)cc2)coc2cc(O)cc(O)c12	inactive
CC12CC3CC(C)(C1)CC(N)(C3)C2	inactive

biological target: Atrial natriuretic peptide receptor 2 (Homo sapiens) (UniProt P20594); assay: Natriuretic polypeptide receptor (hNpr2) antagonism - Pilot subtype selectivity assay (AID 1347050; calls by dose curve; further: potency means the concentration at half of the fitted maximal effect); conditions: NPR2-expressing cells, cGMP antagonist-mode read-out; series mostly up to 38.3 µM
Summary of the method: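 Read-out: GloSensor luminescence (CCD imager), baseline vs post-stimulation. HEK293 cells expressing hNpr2; compounds pre-incubated 30-50 min at ambient temperature; hNppC 1 nM final, 20 min.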

Sequence of Atrial natriuretic peptide receptor 2 (Homo sapiens) (P20594 whole entry, looked up): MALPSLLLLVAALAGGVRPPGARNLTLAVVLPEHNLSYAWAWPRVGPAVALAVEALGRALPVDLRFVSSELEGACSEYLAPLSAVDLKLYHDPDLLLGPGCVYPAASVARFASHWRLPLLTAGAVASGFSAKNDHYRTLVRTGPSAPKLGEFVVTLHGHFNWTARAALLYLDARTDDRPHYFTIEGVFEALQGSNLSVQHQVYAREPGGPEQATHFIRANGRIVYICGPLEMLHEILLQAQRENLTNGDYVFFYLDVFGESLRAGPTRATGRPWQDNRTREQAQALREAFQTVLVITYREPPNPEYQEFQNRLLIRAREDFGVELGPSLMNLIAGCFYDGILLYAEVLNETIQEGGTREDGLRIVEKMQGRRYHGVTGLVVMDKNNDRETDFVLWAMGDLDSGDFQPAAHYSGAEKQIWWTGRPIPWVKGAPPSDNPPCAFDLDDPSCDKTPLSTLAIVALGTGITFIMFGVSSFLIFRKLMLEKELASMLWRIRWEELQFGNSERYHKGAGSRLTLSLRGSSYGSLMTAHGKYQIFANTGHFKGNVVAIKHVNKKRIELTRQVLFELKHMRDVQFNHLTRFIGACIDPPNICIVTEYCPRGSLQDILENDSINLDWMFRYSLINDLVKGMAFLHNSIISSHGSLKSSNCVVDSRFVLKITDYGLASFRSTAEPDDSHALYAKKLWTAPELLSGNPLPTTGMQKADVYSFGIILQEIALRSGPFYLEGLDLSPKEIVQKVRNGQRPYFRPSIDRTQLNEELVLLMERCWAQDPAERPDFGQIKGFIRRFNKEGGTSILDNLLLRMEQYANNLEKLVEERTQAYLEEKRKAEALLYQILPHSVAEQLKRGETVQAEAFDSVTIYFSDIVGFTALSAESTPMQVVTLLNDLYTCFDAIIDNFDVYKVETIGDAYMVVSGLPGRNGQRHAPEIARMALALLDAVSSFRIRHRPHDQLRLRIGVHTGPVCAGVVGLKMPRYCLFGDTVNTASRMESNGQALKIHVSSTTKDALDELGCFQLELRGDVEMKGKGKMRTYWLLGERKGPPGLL

Compound	Potency
COc1cc2nc(N3CCN(C(=O)C4COc5ccccc5O4)CC3)nc(N)c2cc1OC (centres undefined)	inactive
NCCc1cnc[nH]1	inactive
CC(C)(Oc1ccc(C2CC2(Cl)Cl)cc1)C(=O)O (centres undefined)	inactive
CN1CCN(C2=Nc3cc(Cl)ccc3Nc3ccccc32)CC1	10.4 µM (active)
COc1ccc2c(c1)c(CC(=O)O)c(C)n2C(=O)c1ccc(Cl)cc1	inactive
CN(C)c1nc(N(C)C)nc(N(C)C)n1	inactive
CN1CCC(=C2c3ccccc3C=Cc3ccccc32)CC1	11.7 µM (active)
CCOC(=O)C(C)(C)Oc1ccc(Cl)cc1	inactive
O=c1[nH]cc(F)c(=O)[nH]1	inactive
Cn1cnc2c1c(=O)[nH]c(=O)n2C	inactive
O=C(c1ccc(OCCN2CCCCC2)cc1)c1c(-c2ccc(O)cc2)sc2cc(O)ccc12	inactive
Nc1ccn([C@H]2CC[C@@H](CO)O2)c(=O)n1	inactive

system: not listed separately; assay: NS1 protein of Zika virus - qHTS assay to identify small molecule inhibitors in human HEK 293 cells (AID 1347053); conditions: HEK293 ZIKV MR766 infection, NS1 TR-FRET, 24 h; series mostly up to 46.1 µM; further: nearly all actives have a fitted effect of over 55% in size; further: potency means the concentration at half of the fitted maximal effect
Summary of the method: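 In this cell-based screen, HEK 293 cultures received compound for one hour before Zika MR766 at MOI = 0.5. NS1 was quantified 24 hours later by TR-FRET, normalized to virus-free wells and infected wells.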

Compound	Potency
COc1cc2nc(N3CCN(C(=O)C4COc5ccccc5O4)CC3)nc(N)c2cc1OC (centres undefined)	inactive
NCCc1cnc[nH]1	inactive
CC(C)(Oc1ccc(C2CC2(Cl)Cl)cc1)C(=O)O (centres undefined)	inactive
CCC1(C)CC(=O)NC1=O (centres undefined)	inactive
NC(=O)OCC(COC(N)=O)c1ccccc1	inactive
O=C1N(c2ccccc2)c2ccccc2C1(Cc1ccncc1)Cc1ccncc1	inactive
NC(=O)NO	inactive
CN1CCN(C2=Nc3cc(Cl)ccc3Nc3ccccc32)CC1	inactive
CCN1CCCC1CNC(=O)c1cc(S(=O)(=O)CC)c(N)cc1OC (centres undefined)	inactive
CN1CCC(=C2c3ccccc3CC(=O)c3sccc32)CC1	inactive
COc1ccc2c(c1)c(CC(=O)O)c(C)n2C(=O)c1ccc(Cl)cc1	inactive
CN(C)c1nc(N(C)C)nc(N(C)C)n1	inactive
CC(C(=O)O)c1cccc(C(=O)c2ccccc2)c1 (centres undefined)	inactive
CN1CCN2c3ccccc3Cc3ccccc3C2C1 (centres undefined)	inactive
CN1CCC(=C2c3ccccc3C=Cc3ccccc32)CC1	inactive
Fc1ccc([C@@H]2CCNC[C@H]2COc2ccc3c(c2)OCO3)cc1	inactive
Clc1ccc2c(c1)C(N1CCNCC1)=Nc1ccccc1O2	inactive

Compound	Potency
CCOC(=O)C(C)(C)Oc1ccc(Cl)cc1	inactive
O=c1[nH]cc(F)c(=O)[nH]1	inactive
CCc1cccc2c3c([nH]c12)C(CC)(CC(=O)O)OCC3 (centres undefined)	inactive
Cn1cnc2c1c(=O)[nH]c(=O)n2C	inactive
COc1ccc(CCN(C)CCCC(C#N)(c2ccc(OC)c(OC)c2)C(C)C)cc1OC (centres undefined)	inactive
O=C1c2c(O)ccc(O)c2C(=O)c2c(NCCNCCO)ccc(NCCNCCO)c21	833 nM (active)
Nc1nc2c(ncn2COC(CO)CO)c(=O)[nH]1	inactive
O=C(c1ccc(OCCN2CCCCC2)cc1)c1c(-c2ccc(O)cc2)sc2cc(O)ccc12	inactive
Nc1ccn([C@H]2CC[C@@H](CO)O2)c(=O)n1	inactive
CCOC(=O)c1ncn2c1CN(C)C(=O)c1cc(F)ccc1-2	inactive
CC(C)NCC(O)COc1ccc(CCOCC2CC2)cc1 (centres undefined)	inactive
Cn1c(=O)c2c(ncn2C)n(C)c1=O	inactive
O=C(c1ccc(F)cc1)C1CCN(CCn2c(=O)[nH]c3ccccc3c2=O)CC1	inactive
CC[C@@]1(O)C(=O)OCc2c1cc1n(c2=O)Cc2cc3c(CN(C)C)c(O)ccc3nc2-1	inactive and 41.8 nM (active)
O=c1c(-c2ccc(O)cc2)coc2cc(O)cc(O)c12	inactive
Cn1ccc2cc3c(cc21)CCN3C(=O)Nc1cccnc1	inactive
CC12CC3CC(C)(C1)CC(N)(C3)C2	inactive
